Assay outcomes (PubChem)
GC-A act: GC-A (human) enzyme activation. P16066. HEK293 GC-A cells, cGMP TR-FRET, EC30 ANP; 0% at EC30 ANP, 100% saturating ANP. activation, % at 10 µM. 370,000 compounds, 0.14% hits. AID 1671463; in the data active = activation above about 40%
FAS TE block: FAS thioesterase (human) inhibition; 360,000 compounds, 0.67% hits; recombinant FAS-TE, OMFH fluorogenic substrate, fluorescence endpoint; P49327; inhibition, % at 15 µM;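 active = compounds whose normalised, plate-corrected inhibition of enzyme fluorescence in the single-dose primary screen is 50% or more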
NPR2 activator: GC-B (human) receptor activation; P20594; HEK293-GC-B cells, CNP EC30, cGMP TR-FRET; 0% at EC30 CNP, 100% saturating CNP; activation, % at 10 µM; 370,000 compounds, 0.11% hits; AID 1920062;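 active = activation at 10 µM reaching about 35% in either raw or pattern-adjusted values, limit read from the data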
Target sequence (P20594 whole entry, looked up): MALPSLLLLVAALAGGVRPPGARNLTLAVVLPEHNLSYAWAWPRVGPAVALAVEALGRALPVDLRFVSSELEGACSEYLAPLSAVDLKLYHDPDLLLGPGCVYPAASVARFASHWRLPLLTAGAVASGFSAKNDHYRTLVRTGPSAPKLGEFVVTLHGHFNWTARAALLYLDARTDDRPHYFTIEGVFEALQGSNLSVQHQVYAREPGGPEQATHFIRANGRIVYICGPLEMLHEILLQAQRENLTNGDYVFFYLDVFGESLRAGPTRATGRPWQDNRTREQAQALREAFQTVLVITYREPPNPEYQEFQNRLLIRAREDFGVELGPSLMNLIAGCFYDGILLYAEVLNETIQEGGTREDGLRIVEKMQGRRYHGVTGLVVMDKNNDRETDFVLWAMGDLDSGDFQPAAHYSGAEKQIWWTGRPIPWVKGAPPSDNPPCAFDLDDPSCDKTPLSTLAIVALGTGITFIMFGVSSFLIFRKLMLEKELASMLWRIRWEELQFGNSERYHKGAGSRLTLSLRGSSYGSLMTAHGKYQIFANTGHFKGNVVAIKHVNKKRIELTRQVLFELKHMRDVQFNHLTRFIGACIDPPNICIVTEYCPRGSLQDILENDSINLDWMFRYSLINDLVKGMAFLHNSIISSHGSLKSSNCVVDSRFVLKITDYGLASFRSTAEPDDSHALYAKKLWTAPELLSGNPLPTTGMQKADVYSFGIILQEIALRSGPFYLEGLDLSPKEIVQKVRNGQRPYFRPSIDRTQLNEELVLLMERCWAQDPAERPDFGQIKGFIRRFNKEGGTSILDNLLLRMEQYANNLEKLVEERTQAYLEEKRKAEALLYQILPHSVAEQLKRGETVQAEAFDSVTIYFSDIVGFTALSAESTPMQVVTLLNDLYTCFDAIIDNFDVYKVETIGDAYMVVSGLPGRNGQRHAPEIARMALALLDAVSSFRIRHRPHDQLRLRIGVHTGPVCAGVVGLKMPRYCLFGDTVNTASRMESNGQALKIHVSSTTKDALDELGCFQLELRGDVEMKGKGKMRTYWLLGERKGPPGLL
APOBEC3G inh: inhibitors of human APOBEC3G DNA deaminase; Q9HC16; recombinant A3G, ssDNA deamination FAM/TAMRA fluorescence; inhibition, % at 20 µM; 330,000 compounds, 0.28% hits; AID 493012;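 active = inhibition of at least 40% at 20 µM, with no more than 30% in the related APOBEC3A deaminase screen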
APOBEC3A inh: human APOBEC3A DNA deaminase inhibition | 330,000 compounds, 0.41% hits | recombinant A3A, FAM/TAMRA ssDNA deamination fluorescence | inhibition, % at 20 µM;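 active = at least 40% inhibition at 20 µM here, with at most 30% in a related deaminase screen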
Hits are given with their value; . = inactive; / = not tested or not shown; ! = a repeat was not active. Only some compounds are listed: those with a hit (about 1.4% of all), similar ones and a draw of the others.

SMILES	GC-A act	FAS TE block	NPR2 activator	APOBEC3G inh	APOBEC3A inh
CCCCCCCC#Cc1ccccc1/C=N/S(=O)c1ccc(C)cc1 (stereo not drawn)	/	/	/	61	.
CN(CC(=O)Nc1ccc(F)cc1)CC(=O)N(C)C1(C#N)CCCCC1	.	.	.	.	.
Cc1cc(C)cc(N2C(=O)CC(Sc3ncn[nH]3)C2=O)c1 (stereo not drawn)	.	.	.	41	.
COc1ccc(OC)c(S(=O)(=O)N2CCCCC2C(=O)N2CCCN(C)CC2)c1 (stereo not drawn)	.	/	.	/	/
Cc1ccc(/C=C2/NC(=O)N(Cc3ccccc3)C2=O)o1	.	.	46	.	.
CC(Sc1ccc2ccccc2n1)C(=O)O (stereo not drawn)	48!	.	.	.	.
O=C1CS(=O)(=O)N(Cc2cccc(F)c2)c2ccc(Br)cc21	.	.	.	.	.
COc1ccc(NC(=O)c2c[nH]n3c(=O)cc(C4CCN(C(=O)OC(C)(C)C)CC4)nc23)cc1Cl	.	.	.	.	.
Nc1nc2c(ncn2[C@@H]2O[C@H](C(=O)N[C@H](Cc3ccccc3)C(=O)NCc3ccc4c(c3)OCO4)[C@@H](O)[C@H]2O)c(=O)[nH]1	.	/	37.5	/	/
CCOc1ccc(C2C(C(=O)c3ccc(C)o3)=C(O)C(=O)N2c2nc(C)c(C(=O)OC)s2)cc1 (stereo not drawn)	44	.	.	.	.
CCC(=O)OCCCN1CCC2(CCCCC2)C1=O	.	/	.	/	/
COc1ccc(/C=C2\N=C(c3ccc(C)cc3)OC2=O)cc1	.	.	.	.	.
C[C@@H]1C(c2cccc(Cl)c2)=NN(c2ccc(Br)cc2)[C@H]1C(=O)N1CCOC1=O	/	56	/	.	.
COc1ccc2sc(-c3ccc(S(C)(=O)=O)cc3)c(C(=O)NCCc3c[nH]c4ccccc34)c2c1	.	.	39	.	.
CC(C)(C)n1ncc2c(=O)n(Cc3cccc(Cn4cnc5c(cnn5C(C)(C)C)c4=O)c3F)cnc21	.	55	.	.	.
Nn1c(SCC(=O)N2CCOCC2)nnc1-c1cc(-c2ccc(F)cc2)n[nH]1	.	/	.	/	/
COc1ccc(C2c3[nH]c4ccccc4c3CCN2C(=O)c2cc3ncccn3n2)c(F)c1 (stereo not drawn)	.	.	37	/	/
N#CC1CCN(c2nc(-c3ccc(Br)cc3)cs2)CC1	.	/	.	/	/
COC(=O)C1=CC(=O)C=C(OC)[C@@]12Oc1cc(C)cc(OC)c1C2=O	79	/	.	/	/
Clc1ccc(-c2nc(-c3ccncc3)no2)c(Cl)c1	46.1	.	.	.	.
COc1ccc(OCCOc2ccc(C)nc2[N+](=O)[O-])cc1	.	.	.	.	.
Cc1ccc(OCCOc2ccc(Cl)cc2Cl)c([N+](=O)[O-])n1	47.9	.	.	.	.
CC1=NN(c2nc(N)nc(/C(C#N)=C/c3ccc([N+](=O)[O-])o3)n2)C(C)(C)C1	46.1	.	40.9	/	/
C[C@H]1C2CC(OC(=O)Nc3ccccc3C(F)(F)F)C(C2)[C@H]2CCCCN21 (stereo partly drawn)	.	/	.	/	/
COc1cccc(NC(=O)Nc2c(-c3ccc(C(F)(F)F)cc3)nc3ncccn23)c1	.	/	.	/	/
SMILES	GC-A act	FAS TE block	NPR2 activator	APOBEC3G inh	APOBEC3A inh
COc1ccc(COc2cc(-c3cccc(OC)c3)nc3ccc(NC(=O)c4cccnc4)cc23)cc1	52	.	57	.	.
OCc1ccccc1CNCc1ccccc1	.	.	.	.	.
O=C(NCCS(=O)(=O)N1CCN(c2ccccc2F)CC1)c1ccc(F)c(F)c1	.	.	64	.	.
Cc1ccc(S(=O)(=O)N2CCCC2C(=O)N2CCN(c3ccccc3)CC2)cc1C (stereo not drawn)	.	/	.	/	/
COc1ccc(-c2noc(C3CCCN(C(=O)Nc4cc(C)cc(C)c4)C3)n2)cc1 (stereo not drawn)	.	/	.	/	/
Cc1cc(Br)c2nc3c(c(C(=O)O)c2c1)CCCCC3	64.2	.	.	/	/
COc1ccc([C@H]2OC(=O)C[C@H]2C(=O)N2CCCCC2)cc1OC	.	/	.	/	/
COc1ccc(/C=C2/C(=O)ON=C2C)cc1Cl	.	.	.	.	.
